Measured values taken from PubChem BioAssay (NCI).
The panel holds about 79,000 compounds, 15% with a hit somewhere; the sample as a whole holds those more often. Unmarked numbers belong to inactive results. Activity calls are given as the source filed them. Rule as the data show it: active = growth inhibition above about 70%; inactive = the rest.

Legend:
[1] = NCI Yeast Anticancer Drug Screen. Data for the wt1 strain (AID 149);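 also: 0% = growth of vehicle-treated wt1 cultures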; conditions: S. cerevisiae wt1 strain (SPY 50644) growth inhibition, stronger effect = higher value
Procedure, shortened: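 Readout: yeast growth inhibition, normalised to vehicle controls, in the wt1 strain exposed to test compounds.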

[2] = NCI Yeast Anticancer Drug Screen. Data for the rad50EPP+ strain (AID 151);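 also: 0% = growth of vehicle-treated control cultures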; conditions: S. cerevisiae rad50 mutant strain, stronger effect = higher value
Procedure, shortened: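 Vehicle-normalised growth inhibition; rad50EPP+ yeast strain, altered in DNA damage repair, compound-treated.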

[3] = NCI Yeast Anticancer Drug Screen. Data for the mgt1 strain (AID 153); conditions: S. cerevisiae mgt1 mutant growth inhibition, stronger effect = higher value
Procedure, shortened: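 Vehicle-normalized growth inhibition is determined in mgt1 yeast, a strain selected for a defined alteration in DNA repair or cell cycle control.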

[4] = NCI Yeast Anticancer Drug Screen. Data for the rad50 strain (AID 155);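 also: 0% = growth of vehicle-only cultures of the same strain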; conditions: S. cerevisiae rad50 strain growth inhibition, stronger effect = higher value
Procedure, shortened: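 Compounds were tested on a yeast strain with an engineered DNA damage repair alteration; the reported value is growth inhibition normalised to vehicle treatment.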

[5] = NCI Yeast Anticancer Drug Screen. Data for the mec2-1 strain (AID 157); conditions: S. cerevisiae mec2-1 strain, stronger effect = higher value
Procedure, shortened: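 Mutant yeast (mec2-1) grown with compound; growth inhibition relative to vehicle control reported.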

[6] = NCI Yeast Anticancer Drug Screen. Data for the rad14 strain (AID 159);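 also: 0% = growth of vehicle-treated control cultures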; conditions: S. cerevisiae rad14 strain growth inhibition, stronger effect = higher value
Procedure, shortened: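 Compound-treated yeast with a defined DNA-repair lesion; growth inhibition normalised to vehicle-treated cultures.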

[7] = NCI Yeast Anticancer Drug Screen. Data for the sgs1 mgt1 strain (AID 161);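 also: 0% = growth of cultures given vehicle only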; conditions: S. cerevisiae sgs1 mgt1 strain, stronger effect = higher value
Procedure, shortened: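 Yeast cells carrying a defined DNA-repair defect were exposed to test compounds. Growth inhibition was measured relative to vehicle-treated controls.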

[8] = NCI Yeast Anticancer Drug Screen. Data for the CLN2oe strain (AID 163);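 also: 0% = growth of vehicle-only control cultures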; conditions: S. cerevisiae CLN2oe strain, stronger effect = higher value
Procedure, shortened: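 Compounds are applied to yeast harbouring a defined cell-cycle control change; reduced growth compared with vehicle-treated controls gives the value.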

[9] = NCI Yeast Anticancer Drug Screen. Data for the cln2 rad14 strain (AID 165);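 also: 0% = growth equal to vehicle treated cultures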; conditions: S. cerevisiae cln2 rad14 strain, stronger effect = higher value
Procedure, shortened: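 Readout is yeast growth inhibition versus vehicle-treated controls, using a strain with cln2 and rad14 alterations exposed to compound.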

[10] = NCI Yeast Anticancer Drug Screen. Data for the bub3 strain (AID 167); conditions: S. cerevisiae bub3 mutant strain, stronger effect = higher value
Procedure, shortened: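 Growth of a checkpoint-deficient yeast mutant is measured after compound exposure. Values represent inhibition relative to vehicle.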

[11] = NCI Yeast Anticancer Drug Screen. Data for the wt2 strain (AID 169);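 also: 0% = growth of vehicle-treated yeast cultures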; conditions: S. cerevisiae wt2 strain growth inhibition, stronger effect = higher value
Procedure, shortened: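 Against vehicle-treated controls, the growth of yeast exposed to each compound was compared, and the inhibition was recorded.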

[12] = NCI Yeast Anticancer Drug Screen. Data for the mlh1 strain (AID 171);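 also: 0% = growth of vehicle-treated control cultures of the same strain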; conditions: S. cerevisiae mlh1 strain growth inhibition, stronger effect = higher value
Procedure, shortened: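 Measured: yeast growth. Reference: vehicle-treated controls. Organism: strain with a defined alteration affecting DNA damage repair or cell cycle control, treated with compound.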

[13] = NCI Yeast Anticancer Drug Screen. Data for the sgs1 strain (AID 173);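 also: 0% = growth of vehicle-only control cultures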; conditions: S. cerevisiae sgs1 mutant, stronger effect = higher value
Procedure, shortened: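 Each compound was added to cultures of the altered yeast strain. Growth was recorded, and inhibition was derived by comparison with vehicle controls.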

[14] = NCI Yeast Anticancer Drug Screen. Data for the mlh1 rad18 strain (AID 175); conditions: S. cerevisiae mlh1 rad18 strain growth inhibition, stronger effect = higher value
Procedure, shortened: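 Genetically defined yeast (DNA repair-deficient) exposed to compounds; growth inhibition determined relative to vehicle.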

[15] = NCI Yeast Anticancer Drug Screen. Data for the rad18 strain (AID 177); conditions: S. cerevisiae rad18 mutant growth inhibition, stronger effect = higher value
Procedure, shortened: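 Vehicle-treated cultures served as the baseline for scoring compound-induced growth inhibition in DNA-repair-mutant yeast.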

[16] = at 5.0 µM (retest, dose inferred, filed as 0.5)
[17] = at 50.0 µM (retest, dose inferred, filed as 5.0)

Structure (SMILES): Cc1nc2ccccc2cc1C[N+]12CN3CN(CN(C3)C1)C2
- growth inhibition ([1]; at 1.2 µM): 0%
- growth inhibition ([1]; at 3.7 µM): -2%
- growth inhibition ([1]; at 11.0 µM): 0%
- growth inhibition ([1]; at 33.0 µM): 3%
- growth inhibition ([1]; at 100.0 µM): 20%
- growth inhibition ([2]; at 1.2 µM): 0%
- growth inhibition ([2]; at 3.7 µM): 1%
- growth inhibition ([2]; at 11.0 µM): 1%
- growth inhibition ([2]; at 33.0 µM): 21%
- growth inhibition ([2]; at 100.0 µM): 85% (active)
- growth inhibition ([3]; at 1.2 µM): 2%
- growth inhibition ([3]; at 3.7 µM): 5%
- growth inhibition ([3]; at 11.0 µM): 4%
- growth inhibition ([3]; at 33.0 µM): 6%
- growth inhibition ([3]; at 100.0 µM): 36%
- growth inhibition ([4]; at 1.2 µM): 1%
- growth inhibition ([4]; at 3.7 µM): 9%
- growth inhibition [4, 16]: -7%
- growth inhibition ([4]; at 11.0 µM): 7%
- growth inhibition ([4]; at 33.0 µM): 25%
- growth inhibition [4, 17]: 55%
- growth inhibition ([4]; at 50.0 µM): 84% (active)
- growth inhibition ([4]; at 100.0 µM): 85% (active)
- growth inhibition ([5]; at 1.2 µM): 2%
- growth inhibition ([5]; at 3.7 µM): 4%
- growth inhibition [5, 16]: -2%
- growth inhibition ([5]; at 11.0 µM): 5%
- growth inhibition ([5]; at 33.0 µM): 10%
- growth inhibition [5, 17]: 28%
- growth inhibition ([5]; at 50.0 µM): 25.1%
- growth inhibition ([5]; at 100.0 µM): 32%
- growth inhibition ([6]; at 1.2 µM): -2%
- growth inhibition ([6]; at 3.7 µM): 6%
- growth inhibition ([6]; at 11.0 µM): 3%
- growth inhibition ([6]; at 33.0 µM): 11%
- growth inhibition ([6]; at 100.0 µM): 47%
- growth inhibition [7, 16]: -6%
- growth inhibition [7, 17]: 27%
- growth inhibition ([7]; at 50.0 µM): 47.2%
- growth inhibition ([8]; at 1.2 µM): 1%
- growth inhibition ([8]; at 3.7 µM): 1%
- growth inhibition ([8]; at 11.0 µM): 4%
- growth inhibition ([8]; at 33.0 µM): 6%
- growth inhibition ([8]; at 100.0 µM): 25%
- growth inhibition [9, 16]: -30%
- growth inhibition [9, 17]: 4%
- growth inhibition ([9]; at 50.0 µM): 19.9%
- growth inhibition ([10]; at 1.2 µM): 4%
- growth inhibition ([10]; at 3.7 µM): 4%
- growth inhibition [10, 16]: 6%
- growth inhibition ([10]; at 11.0 µM): 1%
- growth inhibition ([10]; at 33.0 µM): 2%
- growth inhibition [10, 17]: 2%
- growth inhibition ([10]; at 50.0 µM): 42%
- growth inhibition ([10]; at 100.0 µM): 26%
- growth inhibition ([11]; at 1.2 µM): 1%
- growth inhibition ([11]; at 3.7 µM): -5%
- growth inhibition ([11]; at 11.0 µM): 4%
- growth inhibition ([11]; at 33.0 µM): 11%
- growth inhibition ([11]; at 100.0 µM): 46%
- growth inhibition ([12]; at 1.2 µM): -1%
- growth inhibition ([12]; at 3.7 µM): 1%
- growth inhibition ([12]; at 11.0 µM): -6%
- growth inhibition ([12]; at 33.0 µM): 4%
- growth inhibition ([12]; at 100.0 µM): 46%
- growth inhibition ([13]; at 1.2 µM): -1%
- growth inhibition ([13]; at 3.7 µM): -2%
- growth inhibition ([13]; at 11.0 µM): 2%
- growth inhibition ([13]; at 33.0 µM): 28%
- growth inhibition ([13]; at 100.0 µM): 80% (active)
- growth inhibition [14, 16]: -1%
- growth inhibition [14, 17]: 39%
- growth inhibition ([14]; at 50.0 µM): 68.2%
- growth inhibition ([15]; at 1.2 µM): -1%
- growth inhibition ([15]; at 3.7 µM): -2%
- growth inhibition ([15]; at 11.0 µM): -2%
- growth inhibition ([15]; at 33.0 µM): 16%
- growth inhibition ([15]; at 100.0 µM): 83% (active)

Structure (SMILES): Cc1ccc2nc3sc(=O)sc3nc2c1
- growth inhibition ([1]; at 1.2 µM): -2%
- growth inhibition ([1]; at 3.7 µM): 22%
- growth inhibition ([1]; at 11.0 µM): 88% (active)
- growth inhibition ([1]; at 33.0 µM): 98% (active)
- growth inhibition ([1]; at 100.0 µM): 97% (active)
- growth inhibition ([2]; at 1.2 µM): 26%
- growth inhibition ([2]; at 3.7 µM): 49%
- growth inhibition ([2]; at 11.0 µM): 79% (active)
- growth inhibition ([2]; at 33.0 µM): 96% (active)
- growth inhibition ([2]; at 100.0 µM): 95% (active)
- growth inhibition ([3]; at 1.2 µM): 22%
- growth inhibition ([3]; at 3.7 µM): 40%
- growth inhibition ([3]; at 11.0 µM): 96% (active)
- growth inhibition ([3]; at 33.0 µM): 98% (active)
- growth inhibition ([3]; at 100.0 µM): 98% (active)
- growth inhibition ([4]; at 1.2 µM): 13%
- growth inhibition ([4]; at 3.7 µM): 27%
- growth inhibition [4, 16]: 27%
- growth inhibition ([4]; at 11.0 µM): 96% (active)
- growth inhibition ([4]; at 33.0 µM): 97% (active)
- growth inhibition [4, 17]: 92% (active)
- growth inhibition ([4]; at 50.0 µM): 97% (active)
- growth inhibition ([4]; at 100.0 µM): 96% (active)
- growth inhibition ([5]; at 1.2 µM): 16%
- growth inhibition ([5]; at 3.7 µM): 37%
- growth inhibition [5, 16]: -7%
- growth inhibition ([5]; at 11.0 µM): 98% (active)
- growth inhibition ([5]; at 33.0 µM): 98% (active)
- growth inhibition [5, 17]: 97% (active)
- growth inhibition ([5]; at 50.0 µM): 93.8% (active)
- growth inhibition ([5]; at 100.0 µM): 97% (active)
- growth inhibition ([6]; at 1.2 µM): 14%
- growth inhibition ([6]; at 3.7 µM): 33%
- growth inhibition ([6]; at 11.0 µM): 99% (active)
- growth inhibition ([6]; at 33.0 µM): 98% (active)
- growth inhibition ([6]; at 100.0 µM): 97% (active)
- growth inhibition [7, 16]: 13%
- growth inhibition [7, 17]: 94% (active)
- growth inhibition ([7]; at 50.0 µM): 98.1% (active)
- growth inhibition ([8]; at 1.2 µM): -15%
- growth inhibition ([8]; at 3.7 µM): 7%
- growth inhibition ([8]; at 11.0 µM): 37%
- growth inhibition ([8]; at 33.0 µM): 94% (active)
- growth inhibition ([8]; at 100.0 µM): 97% (active)
- growth inhibition [9, 16]: 30%
- growth inhibition [9, 17]: 89% (active)
- growth inhibition ([9]; at 50.0 µM): 92% (active)
- growth inhibition ([10]; at 1.2 µM): -2%
- growth inhibition ([10]; at 3.7 µM): 14%
- growth inhibition [10, 16]: 59%
- growth inhibition ([10]; at 11.0 µM): 52%
- growth inhibition ([10]; at 33.0 µM): 97% (active)
- growth inhibition [10, 17]: 91% (active)
- growth inhibition ([10]; at 50.0 µM): 97% (active)
- growth inhibition ([10]; at 100.0 µM): 95% (active)
- growth inhibition ([11]; at 1.2 µM): 11%
- growth inhibition ([11]; at 3.7 µM): 34%
- growth inhibition ([11]; at 11.0 µM): 95% (active)
- growth inhibition ([11]; at 33.0 µM): 98% (active)
- growth inhibition ([11]; at 100.0 µM): 97% (active)
- growth inhibition ([13]; at 1.2 µM): 42%
- growth inhibition ([13]; at 3.7 µM): 68%
- growth inhibition ([13]; at 11.0 µM): 97% (active)
- growth inhibition ([13]; at 33.0 µM): 97% (active)
- growth inhibition ([13]; at 100.0 µM): 96% (active)
- growth inhibition [14, 16]: 38%
- growth inhibition [14, 17]: 91% (active)
- growth inhibition ([14]; at 50.0 µM): 96.2% (active)
